Active and inactive are the calls of the source. Unless noted, no rule for the calls is given here.
Tests used:
[1] = test system: Wnt5a (protein binding on small-molecule microarray); experiment: small molecules binding Wnt5a protein – biophysical, small-molecule microarray, 635/667 nm fluorescence, primary screen (AID 1142); conditions: 635 nm fluorescence, higher = more signal;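 also: fluorescence read at 667 nm with signal to noise per printed feature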
[2] = ATP-based viability of Huh7 replicon cells – cell-based, CellTiter-Glo luminescence, basal, 48 h, cytotoxicity control for HCV replication inhibitor project, primary screen (AID 1143); conditions: higher = more signal, called active from +8 up or from −8 down;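 also: Huh7 hepatoma cells carrying a hepatitis C replication reporter with no stimulus; test concentration not given here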
[3] = Pseudomonas biofilm growth suppression – PAO1 strain, BacTiter-Glo luminescence, LB-PBS, primary screen (AID 1144); conditions: P. aeruginosa PAO1 biofilm, 12 h, higher = more signal
[4] = basal CRE-LacZ reporter activity in PC12 – cell-based, unstimulated, primary screen (AID 1145); conditions: no forskolin, luminescence, 4.5 h, higher = more signal, called active from +8 up or from −8 down
[5] = forskolin-driven CRE-LacZ activity in PC12 – cell-based, CRE-LacZ reporter, forskolin-stimulated, primary screen (AID 1146); conditions: luminescence, 4.5 h, higher = more signal, called active from +8 up or from −8 down;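 also: PC12 cells with 6xCRE LacZ reporter stimulated by forskolin 10 µM; beta-galactosidase reporter signal reflecting CREB driven transcription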
[6] = target: Streptavidin (Streptomyces avidinii) (UniProt P22629); experiment: compounds binding control protein streptavidin – biophysical, small-molecule microarray, 635/667 nm fluorescence, artefact control for SMM compound annotation, primary screen (AID 1147); conditions: higher = more signal;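 also: signal reflects streptavidin binding to arrayed compounds as a control protein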
[7] = probe aInhba binding on compound microarray – biochemical, small-molecule microarray, 635/667 nm fluorescence, primary screen (AID 1148); conditions: higher = more signal;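 also: score merges 667nm spot fluorescence with signal-to-noise for antibody binding to printed compounds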
[8] = target: Torsin-1A (Homo sapiens) (UniProt O14656); experiment: TOR1A wild-type binding on microarray – cell lysate, small-molecule microarray, lysate, 635/667 nm, primary screen (AID 1149); conditions: COS7 hTOR1A-WT lysate, 635 nm fluorescence, higher = more signal
[9] = target: Torsin-1A (Homo sapiens) (UniProt O14656); experiment: torsin A mutant lysate binding on microarrays – cell lysate, small-molecule microarray, COS7 lysate, 635/667 nm fluorescence, primary screen (AID 1150); conditions: COS7 hTOR1A mutant lysate, 635 nm fluorescence, higher = more signal;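 also: score pools 667 nm emission and signal to noise measuring lysate protein binding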
[10] = test system: Sonic hedgehog protein (Shh); experiment: Sonic hedgehog microarray binding compounds – biochemical, small-molecule microarray, 635/667 nm fluorescence, primary screen (AID 1151); conditions: 635 nm fluorescence, higher = more signal;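 also: Shh protein binding to compounds spotted on small-molecule microarray slides; score combines spot fluorescence intensity with signal-to-noise across triplicate slides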
[11] = optical density shifts of acrAB sulA E. coli – strain DRC41, OD650, 48 h, E. coli filamentation inducer project, primary screen (AID 1152); conditions: higher = more signal, called active from +8 up or from −8 down;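 also: E. coli MC1000 strain DRC41 lacking acrAB efflux pump and sulA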
[12] = probe aLefty1 binding on compound microarray – biochemical, small-molecule microarray, 635/667 nm fluorescence, primary screen (AID 1153); conditions: higher = more signal;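 also: score merges spot fluorescence with signal-to-noise ratio from the scanned slide images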
[13] = plasmodial surface anion channel blockers, osmotic lysis – cell-based, P. falciparum Indochina, OD700, 1 h, primary screen (AID 1154); conditions: P. falciparum Indochina infected RBC osmotic lysis, higher = more signal, called active from +8 up or from −8 down
[14] = plasmodial surface anion channel blockers, osmotic lysis – cell-based, P. falciparum Indochina, OD700, 2 h, primary screen (AID 1155);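 also: lysis reports solute entry through the parasite surface anion channel PSAC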; conditions: P. falciparum Indochina infected erythrocytes, higher = more signal, called active from +8 up or from −8 down
[15] = changes in parasitized red cell lysis, either direction – P. falciparum Indochina, OD700, 3 h, PSAC antagonist project, primary screen (AID 1156); conditions: P. falciparum-infected erythrocytes, osmotic lysis, higher = more signal, called active from +8 up or from −8 down
[16] = plasmodial surface anion channel blockers, osmotic lysis – cell-based, P. falciparum Indochina, OD700, 18 h, primary screen (AID 1157); conditions: P. falciparum Indochina infected erythrocytes, osmotic lysis OD700, 18 h; higher = more signal, called active from +8 up or from −8 down
[17] = S6 kinase pathway phospho-S6 level changes – cell-based, A549, cytoblot, luminescence, serum-stimulated, primary screen (AID 1158); conditions: 5 h, higher = more signal;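 also: serum-stimulated A549 lung adenocarcinoma cells; signal is phosphorylated S6 detected by cytoblot immunostaining with HRP secondary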
[18] = target: NADPH oxidase 2 (Homo sapiens) (UniProt P04839); experiment: compounds shifting NOX2 Amplex Red fluorescence – cell-based, HEK293-NOX2, PMA-stimulated, NOX inhibitor project, primary screen (AID 1159); conditions: 45 min, higher = more signal, called active from +8 up or from −8 down; also: test concentration not given here
[19] = target: NADPH oxidase 4 (Homo sapiens) (UniProt Q9NPH5); experiment: compounds shifting NOX4 Amplex Red fluorescence – cell-based, HEK293-NOX4, tetracycline-induced, NOX inhibitor project, primary screen (AID 1160); conditions: HEK293-NOX4, Amplex Red H2O2 fluorescence, 45 min; higher = more signal, called active from +8 up or from −8 down
[20] = target: NADPH oxidase 5 (Homo sapiens) (UniProt Q96PH1); experiment: compounds shifting NOX5 Amplex Red fluorescence – cell-based, HEK293-NOX5, NOX inhibitor project, primary screen (AID 1161); conditions: HEK293-NOX5, ionomycin, 45 min, higher = more signal
NADPH oxidase 5 (Homo sapiens), sequence (Q96PH1 whole entry, looked up): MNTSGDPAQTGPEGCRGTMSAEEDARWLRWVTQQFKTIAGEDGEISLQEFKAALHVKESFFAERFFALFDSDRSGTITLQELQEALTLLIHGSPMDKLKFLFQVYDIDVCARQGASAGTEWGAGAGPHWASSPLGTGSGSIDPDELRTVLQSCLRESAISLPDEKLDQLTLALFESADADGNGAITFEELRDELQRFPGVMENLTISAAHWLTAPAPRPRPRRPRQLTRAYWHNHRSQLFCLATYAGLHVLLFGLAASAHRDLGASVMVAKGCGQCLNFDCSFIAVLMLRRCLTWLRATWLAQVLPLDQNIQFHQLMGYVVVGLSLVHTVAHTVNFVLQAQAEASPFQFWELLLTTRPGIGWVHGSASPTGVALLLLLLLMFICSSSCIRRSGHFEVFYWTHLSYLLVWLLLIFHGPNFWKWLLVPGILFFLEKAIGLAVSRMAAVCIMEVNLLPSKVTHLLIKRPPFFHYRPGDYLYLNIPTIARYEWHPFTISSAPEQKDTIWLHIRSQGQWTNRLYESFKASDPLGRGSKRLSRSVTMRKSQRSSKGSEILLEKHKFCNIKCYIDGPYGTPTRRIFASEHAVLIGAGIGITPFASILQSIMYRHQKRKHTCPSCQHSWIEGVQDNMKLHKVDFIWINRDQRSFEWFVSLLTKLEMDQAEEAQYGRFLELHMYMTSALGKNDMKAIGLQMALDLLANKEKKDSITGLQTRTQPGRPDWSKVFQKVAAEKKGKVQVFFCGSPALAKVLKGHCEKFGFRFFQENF

NADPH oxidase 2 (Homo sapiens), sequence (P04839 whole entry, looked up): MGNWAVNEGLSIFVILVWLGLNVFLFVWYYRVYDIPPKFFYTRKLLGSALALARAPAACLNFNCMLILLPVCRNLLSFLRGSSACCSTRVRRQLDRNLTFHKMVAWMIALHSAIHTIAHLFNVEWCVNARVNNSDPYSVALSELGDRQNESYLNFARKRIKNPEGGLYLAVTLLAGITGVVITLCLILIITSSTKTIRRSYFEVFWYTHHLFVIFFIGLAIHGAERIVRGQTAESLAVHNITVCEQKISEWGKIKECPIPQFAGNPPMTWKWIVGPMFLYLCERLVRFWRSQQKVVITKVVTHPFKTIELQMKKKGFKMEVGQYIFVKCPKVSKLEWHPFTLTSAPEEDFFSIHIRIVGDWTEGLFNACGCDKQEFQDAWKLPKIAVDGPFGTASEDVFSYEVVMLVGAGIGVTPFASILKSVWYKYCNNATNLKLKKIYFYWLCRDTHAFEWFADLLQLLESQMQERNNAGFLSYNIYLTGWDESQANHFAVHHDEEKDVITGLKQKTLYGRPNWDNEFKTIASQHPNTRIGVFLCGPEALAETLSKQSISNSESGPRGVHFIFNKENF
NADPH oxidase 4 (Homo sapiens), sequence (Q9NPH5 whole entry, looked up): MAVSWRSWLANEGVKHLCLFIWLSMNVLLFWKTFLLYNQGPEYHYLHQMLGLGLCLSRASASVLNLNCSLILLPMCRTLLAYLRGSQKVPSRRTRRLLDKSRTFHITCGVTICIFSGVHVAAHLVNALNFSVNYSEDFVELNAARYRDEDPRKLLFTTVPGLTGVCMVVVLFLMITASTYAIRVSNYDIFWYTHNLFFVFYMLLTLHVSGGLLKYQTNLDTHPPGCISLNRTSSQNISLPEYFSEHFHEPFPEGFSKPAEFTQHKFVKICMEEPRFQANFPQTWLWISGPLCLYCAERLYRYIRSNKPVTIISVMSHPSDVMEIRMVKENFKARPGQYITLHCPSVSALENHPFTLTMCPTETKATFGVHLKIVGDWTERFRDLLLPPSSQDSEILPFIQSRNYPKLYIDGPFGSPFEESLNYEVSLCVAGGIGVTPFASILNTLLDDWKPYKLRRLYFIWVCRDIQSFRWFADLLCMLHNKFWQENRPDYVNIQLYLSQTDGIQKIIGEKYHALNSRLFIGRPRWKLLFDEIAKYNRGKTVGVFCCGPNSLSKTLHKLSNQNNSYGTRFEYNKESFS
Streptavidin (Streptomyces avidinii), sequence (P22629 whole entry, looked up): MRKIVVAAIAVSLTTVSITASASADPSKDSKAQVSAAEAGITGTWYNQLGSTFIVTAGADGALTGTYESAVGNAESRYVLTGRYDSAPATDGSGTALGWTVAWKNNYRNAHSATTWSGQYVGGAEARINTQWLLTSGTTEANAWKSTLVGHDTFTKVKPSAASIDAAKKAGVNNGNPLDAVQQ
Torsin-1A (Homo sapiens), sequence (O14656 whole entry, looked up): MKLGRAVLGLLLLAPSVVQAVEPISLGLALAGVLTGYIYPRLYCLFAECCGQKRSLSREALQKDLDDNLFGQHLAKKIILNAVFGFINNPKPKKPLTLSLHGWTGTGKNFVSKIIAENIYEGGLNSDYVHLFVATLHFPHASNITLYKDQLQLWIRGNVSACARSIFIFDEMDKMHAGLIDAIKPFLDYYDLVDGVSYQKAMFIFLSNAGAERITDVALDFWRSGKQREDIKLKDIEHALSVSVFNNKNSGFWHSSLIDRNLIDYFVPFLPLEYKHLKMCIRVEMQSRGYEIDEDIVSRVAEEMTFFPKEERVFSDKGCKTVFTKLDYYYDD

| SMILES | composite z-score [1] | z-score [2] | z-score [3] | z-score [4] | z-score [5] | composite z-score [6] | composite z-score [7] | composite z-score [8] | composite z-score [9] | composite z-score [10] | z-score [11] | composite z-score [12] | z-score [13] | z-score [14] | z-score [15] | z-score [16] | z-score [17] | z-score [18] | z-score [19] | z-score [20] |
| --- | --- | --- | --- | --- | --- | --- | --- | --- | --- | --- | --- | --- | --- | --- | --- | --- | --- | --- | --- | --- |
| CO[C@H]1COC(=O)[C@@H](C)COC(=O)[C@H](C)NC(=O)CC=C[C@H]1C | 0.0392 | -0.378 (inactive) | 0.371 (inactive) | -0.115 (inactive) | -0.959 (inactive) | -0.639 | -0.176 | 1.15 | 0.991 | 1.6 | -0.0819 (inactive) | -0.0186 | -0.0875 (inactive) | 0.725 (inactive) | 0.76 (inactive) | 0.403 (inactive) | -0.144 | 1.72 (inactive) | 0.315 (inactive) | 0.895 |
| CC=CC1=C(CO)C(=O)[C@@H]2O[C@@H]2C1=O | 0.189 | -1.02 (inactive) | -0.36 (inactive) | 0.0178 (inactive) | 3.64 (inactive) | -0.842 | -0.128 | 0.0039 | -0.579 | 1.72 | 0.33 (inactive) | -0.202 | -0.4 (inactive) | -0.344 (inactive) | -0.501 (inactive) | -0.267 (inactive) | -0.292 | 2.08 (inactive) | -0.329 (inactive) | 0.846 |
| CCCCC#C[C@@H]1C=C[C@H](OC(C)=O)[C@@H](COC(C)=O)O1 | 0.03 | -4.37 (inactive) | 0.713 (inactive) | -0.976 (inactive) | 2.86 (inactive) | 0.202 | -0.154 | 0.568 | 0.234 | 0.437 | -0.656 (inactive) | -0.0111 | 0.604 (inactive) | 0.364 (inactive) | -0.89 (inactive) | -0.0473 (inactive) | -0.268 | -2.78 (inactive) | 1.05 (inactive) | 2.02 |
| CCOC(=O)[C@H](CC(C)C)NC(=O)CCC1CC(OC(=O)NCCc2ccc(F)cc2)CC2(CCCC(COC(=O)NCCOc3ccccc3)O2)O1 (stereo not given in full) | 0.32 | -1.81 (inactive) | -0.446 (inactive) | 0.469 (inactive) | 0.127 (inactive) | 0.939 | 0.336 | 0.0137 | 0.15 | 1.01 | -0.221 (inactive) | -0.263 | 4.92 (inactive) | 0.394 (inactive) | 0.881 (inactive) | 0.323 (inactive) | 0.45 | 1.82 (inactive) | 0.31 (inactive) | 1.33 |
| CCN1C(=O)[C@H]2[C@H]3[C@H](O)[C@H](O)CC(=NNC(=O)OCc4ccc(OC)cc4)[C@@H]3CC[C@H]2C1=O | -0.0453 | 0.821 (inactive) | -0.409 (inactive) | -0.291 (inactive) | -0.523 (inactive) | -0.0023 | -0.0521 | -1.18 | -0.703 | -1.17 | -0.382 (inactive) | 0.238 | 1.09 (inactive) | 0.195 (inactive) | -0.703 (inactive) | 0.181 (inactive) | 0.117 | -0.13 (inactive) | 0.659 (inactive) | -0.0409 |
| C[C@@H]1NC(=O)[C@@H](C)COC(=O)[C@H](C)NC(=O)[C@@H](C)COC1=O | 0.192 | -3.21 (inactive) | -0.906 (inactive) | 0.427 (inactive) | -0.105 (inactive) | -0.335 | -0.0791 | 0.179 | -0.231 | 0.234 | -2.21 (inactive) | -0.248 | 0.116 (inactive) | -0.334 (inactive) | -0.172 (inactive) | -1.15 (inactive) | 0.35 | -0.0632 (inactive) | -1.11 (inactive) | 0.136 |
| C[C@H](ON=C1[C@H]2CCn3c(=O)n(-c4ccccc4)c(=O)n3[C@H]2[C@H](O)[C@@H]2O[C@H]12)c1cn([C@H](CO)Cc2ccccc2)nn1 | 0.087 | 1.92 (inactive) | 0.285 (inactive) | -0.324 (inactive) | 0.578 (inactive) | 1.19 | -0.154 | 0.421 | 0.295 | 0.248 | 0.699 (inactive) | 0.0502 | 0.463 (inactive) | -0.426 (inactive) | -0.089 (inactive) | -0.0498 (inactive) | -0.52 | -0.094 (inactive) | 0.535 (inactive) | 0.346 |
| CCCNC(=O)OC[C@H]1O[C@H](CCON=C(C)CCC(=O)OC[C@H]2O[C@H](c3ccccc3)C=C[C@@H]2Oc2ccc(OC)cc2)C=C[C@@H]1Oc1ccc(OC)cc1 | -0.109 | -1.13 (inactive) | -0.665 (inactive) | -0.478 (inactive) | 0.913 (inactive) | 0.728 | -0.125 | -0.694 | -0.243 | -0.137 | 0.3 (inactive) | -0.0477 | 2.17 (inactive) | 0.767 (inactive) | 0.753 (inactive) | 0.49 (inactive) | -0.441 | -0.245 (inactive) | 0.337 (inactive) | -0.295 |
| CC(C)=CCCC(C)=CCON=C1C[C@@H](O)[C@@H](O)[C@@H]2[C@@H]3C(=O)N(Cc4ccccc4)C(=O)[C@@H]3CC[C@H]12 | -0.0617 | -3.4 (inactive) | -0.302 (inactive) | -0.293 (inactive) | -0.96 (inactive) | 0.0609 | -0.0736 | 0.23 | 0.0793 | 0.993 | -0.169 (inactive) | -0.0197 | 4.49 (inactive) | -0.206 (inactive) | 0.957 (inactive) | -0.748 (inactive) | -0.352 | 1.51 (inactive) | 0.913 (inactive) | -2.3 |
